Laboratory results taken from PubChem BioAssay (NCATS).
Values joined by “and” are separate entries in the source; they are usually repeats but may differ in a detail not shown here. Equal values may be shown once. Inconclusive results are not listed. Active and inactive are the calls of the source. Unless noted, the call rests on the fitted dose curve; in most records, active means well fitted curve in the direction sought with a large enough effect; inconclusive means small, poorly fitted or top-dose-only effect, or another doubt; inactive means no such curve, though single readings can be large; an effect the other way counts as inactive or inconclusive.

What was measured:
[1] = qHTS profiling for inhibitors of Plasmodium falciparum proliferation (AID 504749);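 further: 0% = DMSO vehicle and full inhibition = artemisinin control; nearly all actives have a fitted effect of over 60% in size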; details: P. falciparum in erythrocytes, SYBR Green DNA, 72 h, at 28.7 µM (top of the series)
In short: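 Quantitative HTS: compounds pinned into medium, infected erythrocytes added (0.3% parasitemia, 2.5% hematocrit), 72 h culture at 37 C under 5% CO2. Saponin/Triton lysis with SYBR Green I, overnight RT, then fluorescence read.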

[2] = Cell Viability - LYMP2-013 (AID 970); details: LYMP2-013 lymphoblastoid cells viability; series mostly up to 92.2 µM;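 further: cells exposed to compound for 24 h at 37 °C; 0% = DMSO only and full inhibition = tetraoctylammonium bromide control; nearly all actives have a fitted effect of over 55% in size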
In short: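 Cytotoxicity is scored as a concentration-dependent drop in intracellular ATP in human lymphoblastoid cells after 24 hr compound exposure at 37 C. ATP is quantified by luciferase luminescence, and AC50 values come from Hill-equation modeling.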

[3] = target: Glucocorticoid receptor (Homo sapiens) (UniProt P04150); assay: qHTS assay for small molecule agonists of glucocorticoid receptor signaling (AID 588532; active means well fitted curve in the direction sought with a large enough effect in the signal ratio, with a control signal flat; the % refers to the signal ratio;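 further: 100% = dexamethasone at 0.1 µM and 0% = DMSO only wells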); details: HeLa MMTV-bla, beta-lactamase ratio, agonist, 18 h; hits give high values; percent of dexamethasone control, DMSO zero
Glucocorticoid receptor (Homo sapiens), sequence (P04150 whole entry, looked up): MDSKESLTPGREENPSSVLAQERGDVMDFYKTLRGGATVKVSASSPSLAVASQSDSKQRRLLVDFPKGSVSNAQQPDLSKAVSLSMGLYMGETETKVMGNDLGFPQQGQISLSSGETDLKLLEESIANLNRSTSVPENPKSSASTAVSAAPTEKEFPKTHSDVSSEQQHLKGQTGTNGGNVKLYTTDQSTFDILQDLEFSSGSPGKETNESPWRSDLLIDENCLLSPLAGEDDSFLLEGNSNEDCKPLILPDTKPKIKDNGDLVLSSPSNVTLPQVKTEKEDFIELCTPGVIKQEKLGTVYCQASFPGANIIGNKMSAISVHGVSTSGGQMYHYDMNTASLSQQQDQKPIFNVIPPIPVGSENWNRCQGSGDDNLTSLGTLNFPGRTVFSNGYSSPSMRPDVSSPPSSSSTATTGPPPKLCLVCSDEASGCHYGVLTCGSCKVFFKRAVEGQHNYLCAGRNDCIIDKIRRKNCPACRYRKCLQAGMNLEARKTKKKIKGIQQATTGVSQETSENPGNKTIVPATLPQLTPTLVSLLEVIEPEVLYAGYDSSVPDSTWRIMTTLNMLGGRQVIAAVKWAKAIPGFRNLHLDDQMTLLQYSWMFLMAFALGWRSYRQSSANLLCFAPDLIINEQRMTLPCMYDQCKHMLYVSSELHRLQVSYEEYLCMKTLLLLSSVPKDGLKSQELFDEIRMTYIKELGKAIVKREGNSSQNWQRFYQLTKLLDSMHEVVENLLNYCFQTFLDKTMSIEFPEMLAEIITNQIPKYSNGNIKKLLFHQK
In short: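 MMTV-bla HeLa, beta-lactamase reporter; medium with 1% charcoal/dextran-stripped FBS; cpds up to 92 uM, 18 h, 37 C; CCF4 readout 460/530 nm; Hill fit → EC50, efficacy vs 0.1 uM dexamethasone = 100%.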

[4] = target: Tumor necrosis factor (Homo sapiens) (UniProt P01375); assay: qHTS assay to identify small molecules that stimulate Tumor Necrosis Factor-alpha (TNF-alpha) secretion (AID 651757; active means well fitted curve in the direction sought with a large enough effect in the signal ratio; the % refers to the signal ratio; further: 0% is about no effect); details: Human cells, HTRF 665/615 ratio; series mostly up to 92.2 µM
Tumor necrosis factor (Homo sapiens), sequence (P01375 whole entry, looked up): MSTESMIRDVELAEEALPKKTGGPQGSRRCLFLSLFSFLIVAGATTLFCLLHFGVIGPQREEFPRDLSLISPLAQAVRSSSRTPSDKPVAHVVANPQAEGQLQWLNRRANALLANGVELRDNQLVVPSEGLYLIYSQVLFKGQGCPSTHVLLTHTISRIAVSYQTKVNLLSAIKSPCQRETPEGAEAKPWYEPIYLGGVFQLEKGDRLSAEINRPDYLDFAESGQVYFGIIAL
In short: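 Human monocytic THP-1 cells are plated, treated with compound and held at 37 C for 17 hrs. Labeled anti-TNF-alpha antibody mixture is then added; after 3 hr at room temperature, TR-FRET signal reports secreted TNF-alpha.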

[5] = MultiTox-Fluor Cytotoxicity Assay - LYMP1-002 - Live Cells (AID 955); details: LYMP1-002 lymphoblastoid live-cell protease fluorescence viability; series mostly up to 46.1 µM;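 further: cells exposed to compound for 16 hours; on the % scale 0 is the no-effect control and ±100 the full control effect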
In short: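 Cells were seeded at 2500 per well and incubated 5 hr. Compounds were then added for 16 hr at 37 C, followed by MultiTox-Fluor reagent for 60 min at room temperature and fluorescence reading of viable-cell protease signal.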

[6] = Cell Viability - LYMP2-002 (AID 977); details: LYMP2-002 lymphoblastoid cell viability, qHTS; series mostly up to 92.2 µM;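 further: compound exposure lasted 24 h at 37 °C; plate controls were DMSO only for no effect and 92 µM tetraoctylammonium bromide for full effect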
In short: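 In this qHTS viability screen, 2500 human lymphoblastoid cells per well receive compound for 24 hr at 37 C, and luciferase-based ATP luminescence gives the viability signal. Tetraoctylammonium bromide serves as positive control.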

[7] = target: Peroxisome proliferator-activated receptor gamma (Homo sapiens) (UniProt P37231); assay: qHTS assay for small molecule agonists of peroxisome proliferator-activated receptor gamma signaling (AID 588536; active means well fitted curve in the direction sought with a large enough effect in the signal ratio, with a control signal flat, not every such curve was filed as active; the % refers to the signal ratio;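 further: 0% = DMSO basal wells and 100% = rosiglitazone at 2 µM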); details: HEK293 PPARg-UAS-bla, beta-lactamase ratio, 16 h, percent of rosiglitazone response, DMSO as zero; series mostly up to 76.7 µM
Peroxisome proliferator-activated receptor gamma (Homo sapiens), sequence (P37231 whole entry, looked up): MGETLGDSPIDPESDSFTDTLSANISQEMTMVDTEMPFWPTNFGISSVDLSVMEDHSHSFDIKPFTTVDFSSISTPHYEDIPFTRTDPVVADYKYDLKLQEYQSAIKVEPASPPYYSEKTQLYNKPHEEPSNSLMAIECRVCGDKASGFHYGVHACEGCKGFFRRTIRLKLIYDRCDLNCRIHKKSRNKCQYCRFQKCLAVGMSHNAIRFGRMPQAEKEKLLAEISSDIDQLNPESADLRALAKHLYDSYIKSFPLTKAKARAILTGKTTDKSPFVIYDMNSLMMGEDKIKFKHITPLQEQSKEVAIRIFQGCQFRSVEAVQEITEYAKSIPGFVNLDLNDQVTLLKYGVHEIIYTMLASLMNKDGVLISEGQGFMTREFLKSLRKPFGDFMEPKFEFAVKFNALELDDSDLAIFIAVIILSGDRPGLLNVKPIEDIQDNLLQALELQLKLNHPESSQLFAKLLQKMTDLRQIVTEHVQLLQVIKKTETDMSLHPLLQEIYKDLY
In short: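 Beta-lactamase reporter read-out: CCF4 fluorescence (ex 405, em 460/530 nm) after 2 h at RT. HEK293 GeneBLAzer cells were treated for 16 h at 37 C. Hill fits gave EC50 and efficacy versus 2 uM rosiglitazone (100%) and DMSO (0%).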

[8] = qHTS for differential inhibitors of proliferation of Plasmodium falciparum line GB4 (AID 1816); details: Potency: Plasmodium falciparum GB4 proliferation inhibition; series mostly up to 28.7 µM;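 further: potency means the concentration at half of the fitted maximal effect; parasite growth measured after 72 h incubation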
[9] = Quantitative high throughput screen for delayed death inhibitors of the malarial parasite plastid, 96 hour incubation (AID 488745); details: Plasmodium falciparum growth; series mostly up to 28.7 µM; further: potency means the concentration at half of the fitted maximal effect; nearly all actives have a fitted effect of over 70% in size
In short: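 Readout is firefly luciferase luminescence from an integrated reporter in P. falciparum; lower signal marks inhibited growth. Cultures at 2% hematocrit and 0.1% parasitemia were treated with compound across two generations (96 h, 37 C, 5% CO2).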

[10] = target: Retinoic acid receptor RXR-alpha (Homo sapiens) (UniProt P19793); assay: qHTS assay for small molecule agonists of retinoid X receptor alpha signaling (AID 588544; calls by dose curve; further: potency means the concentration at half of the fitted maximal effect;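 on activation: 0% = DMSO basal wells and 100% = reference agonist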); details: HEK293T RXRa-UAS-bla, beta-lactamase reporter, 18 h; series mostly up to 76.7 µM
Retinoic acid receptor RXR-alpha (Homo sapiens), sequence (P19793 whole entry, looked up): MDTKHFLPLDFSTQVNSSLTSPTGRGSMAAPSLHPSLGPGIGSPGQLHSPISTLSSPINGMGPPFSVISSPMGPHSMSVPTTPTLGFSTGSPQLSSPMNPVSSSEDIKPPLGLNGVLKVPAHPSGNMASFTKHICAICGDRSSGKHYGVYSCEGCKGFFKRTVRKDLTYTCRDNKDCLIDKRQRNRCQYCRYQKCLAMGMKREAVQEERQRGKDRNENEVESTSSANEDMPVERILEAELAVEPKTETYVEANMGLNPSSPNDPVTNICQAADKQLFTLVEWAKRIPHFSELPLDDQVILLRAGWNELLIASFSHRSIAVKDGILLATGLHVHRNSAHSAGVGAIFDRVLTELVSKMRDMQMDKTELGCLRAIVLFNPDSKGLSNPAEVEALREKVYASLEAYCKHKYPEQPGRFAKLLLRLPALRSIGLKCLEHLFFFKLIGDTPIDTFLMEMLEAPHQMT

[11] = target: Thyroid hormone receptor beta (Homo sapiens) (UniProt P10828); assay: qHTS assay for small molecule agonists of thyroid hormone receptor beta signaling (AID 588545; calls by dose curve); details: TR-UAS-bla GripTite HEK 293, beta-lactamase ratio, agonist mode, 18 h, percent of T3 response, DMSO as zero; series mostly up to 76.7 µM
Thyroid hormone receptor beta (Homo sapiens), sequence (P10828 whole entry, looked up): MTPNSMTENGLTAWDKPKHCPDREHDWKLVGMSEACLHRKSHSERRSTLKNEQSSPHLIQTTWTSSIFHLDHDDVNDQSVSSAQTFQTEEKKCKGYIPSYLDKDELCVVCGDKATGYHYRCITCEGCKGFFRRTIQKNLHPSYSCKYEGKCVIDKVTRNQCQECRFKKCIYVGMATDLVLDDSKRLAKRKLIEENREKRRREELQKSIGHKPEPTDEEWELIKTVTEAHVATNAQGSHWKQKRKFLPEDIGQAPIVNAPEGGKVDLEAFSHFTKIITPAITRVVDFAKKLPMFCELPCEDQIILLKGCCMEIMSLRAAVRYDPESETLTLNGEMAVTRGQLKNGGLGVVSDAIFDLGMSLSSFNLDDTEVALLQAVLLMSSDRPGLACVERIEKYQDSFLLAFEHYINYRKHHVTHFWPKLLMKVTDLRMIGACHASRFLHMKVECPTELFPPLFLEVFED
In short: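 Agonist activity was read as beta-lactamase CCF4 fluorescence (405 ex, 460/530 em), scaled between DMSO (0%) and 10 nM T3 (100%), then Hill-fitted for EC50 and efficacy. HEK 293 TR-UAS-bla cells in 2% charcoal/dextran FBS medium were exposed 18 h at 37 C.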

[12] = Cell Viability - LYMP2-024 (AID 988); details: LYMP2-024 lymphoblastoid cell viability; series mostly up to 92.2 µM;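 further: plate controls were DMSO only for no effect and 92 µM tetraoctylammonium bromide for full effect; nearly all actives have a fitted effect of over 60% in size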
In short: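 qHTS cytotoxicity, human lymphoblastoid line, complete medium; 24 h cpd treatment, 37 C; CellTiter-Glo ATP luminescence readout; tetraoctylammonium bromide positive control; AC50 via Hill fit.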

[Hg+][c]1ccccc1
inactive: activity, negative = inhibition ([1]; parasite line A) 13.8% | activity, negative = inhibition ([1]; parasite line B) -0.414%

COC1=CC(=O)OC(CCc2ccccc2)C1 (stereo not given)
inactive: Potency [2] | activation [3] -4.92% | outcome [4]

COC1=CC(=O)O[C@@H](/C=C/c2ccc3c(c2)OCO3)C1
inactive: outcome [5] | Potency [6] | activation [3] -3.44% | outcome [7]

C[C@]12C=CC(=O)C=C1CCC1C2=CC[C@]2(C)[C@@H](C(=O)CN3CCN(c4cc(N5CCCC5)nc(N5CCCC5)n4)CC3)CC[C@@H]12 (stereo not given in full)
active: Potency [8] 1.26 µM

Clc1ccc2ccccc2c1
inactive: Potency [2] | activation [3] -0.849%

CC(=O)O[C@H]1C[C@@H]2CCC3C(CC[C@@]4(C)[C@H]3C[C@H]([N+]3(C)CCCCC3)[C@@H]4OC(C)=O)[C@@]2(C)C[C@@H]1[N+]1(C)CCCCC1 (stereo not given in full)
active: Potency [9] 13.1 µM

C[C@]12CC[C@H]3[C@@H](CCC4=CC(=O)CC[C@@]43C)[C@@H]1CC[C@@H]2O
inactive: outcome [5] | Potency [2] | outcome [11] | outcome [4] | activity, negative = inhibition ([1]; parasite line A) -11.8% | activity, negative = inhibition ([1]; parasite line B) -14.6%
active: Potency [10] 12.6 µM

CN1C[C@H](C(=O)N[C@]2(C)O[C@@]3(O)C4CCCN4C(=O)[C@H](Cc4ccccc4)N3C2=O)C[C@@H]2c3cccc4[nH]cc(c34)C[C@H]21 (stereo not given in full)
active: Potency [8] 2.24 µM

S=C(S)N1CCCC1
active: Potency [8] 2.82 µM | Potency [9] 5.86 µM

c1ccc(-c2ccccc2)cc1
inactive: Potency [2] | Potency [6] | Potency [12] | activation [3] -0.478% and -3.49% | outcome [7] | outcome [11]

ClCBr
inactive: Potency [6] | activation [3] -4.32% | outcome [11]

Brc1ccccc1
inactive: Potency [6] | Potency [12] | activation [3] -10.5% and -5.75% | outcome [7] | Potency [10]

Cc1cccc([N+](=O)[O-])c1
inactive: Potency [2] | Potency [12] | outcome [7] | outcome [4]

Nc1ccccc1Cl
inactive: outcome [5] | Potency [2] | Potency [12] | activation [3] -0.0832% | outcome [7] | Potency [10]

c1nc[nH]n1
inactive: outcome [5] | Potency [6] | outcome [7] | Potency [10]

CCSC(=O)Cl
inactive: activation [3] 17.3% | Potency [10] | outcome [11] | outcome [4]

C=CC1CC=CCC1 (stereo not given)
inactive: outcome [7] | outcome [4]

CC(C)(C)OOC(C)(C)C
inactive: outcome [5] | Potency [12] | outcome [4]

Cc1ccc2ccccc2c1
inactive: outcome [5] | Potency [6] | Potency [10] | outcome [11] | outcome [4]

CC(C)(C)OO
inactive: outcome [5] | Potency [2] | Potency [6] | Potency [12] | outcome [7]

O=C=NC1CCCCC1
inactive: Potency [2] | Potency [12] | outcome [7] | Potency [10] | outcome [11] | outcome [4]

Cc1ccccc1N
inactive: Potency [6] | Potency [12] | outcome [4]

COc1ccc(C=O)cc1OC
inactive: outcome [5] | Potency [2] | Potency [6] | Potency [10] | outcome [11]

C=C(C)C(=O)OCC1CO1 (stereo not given)
inactive: Potency [6] | Potency [12] | Potency [10]

c1ccc2c(c1)CCCC2
inactive: Potency [6] | Potency [12] | activation [3] 3.9% | outcome [7] | Potency [10] | outcome [11] | outcome [4]

C=CC(=O)OCC
inactive: Potency [2] | activation [3] 2.08% | outcome [11]

O=NN(c1ccccc1)c1ccccc1
inactive: Potency [2] | activation [3] -1.26% and -2.24% | outcome [7] | Potency [10] | outcome [4]

OCC1CO1 (stereo not given)
inactive: outcome [5] | Potency [6] | Potency [12] | activation [3] -12% | outcome [7] | Potency [10] | outcome [11] | outcome [4]
